# From the supplement of paper PMC6555819
# Test system: VDR:RXRa (NR concentration 270 nM, RXRa partner concentration 90 nM)
# Experiment: PBM binding z-score (relative to random genomic background probes); higher = stronger binding; sequences stand for … in GC…GCGATTGACAGCGTAGAATGAAGG
# Method: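 Protein-binding microarray (Agilent 4x180K custom design, double-stranded 60-nt probes: 5' GC cap, 34-nt variable region, 24-nt constant primer region; full probe sequence given). Purified or IVT nuclear receptor:RXRα heterodimers (3:1 NR:RXRα, mostly 270:90 nM) or homodimers were incubated for 1 h in PBS with 2% milk and no ligand, then detected with Alexa488 antibodies. Fluorescence from o1-orientation probes (~5 replicates averaged) was converted to z-scores against 500 random hg19 background probes. Variable regions are seed direct-repeat (DR0–DR5) sites, all their single-nucleotide variants and half-site ablations.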
row,Sequence,PBM binding z-score
1,TGTCAAAGTTCAAACGTAACGTAAGTATCCACAC,4.68
2,GCTCTGAGGACAAGGTCAGAGCTTTGTCCGTAGA,1.68
3,TCTCGGAAGACACGAAAGGTCAGAGCTCGACATC,2.55
4,ATATGTAGGTTATCGGGCCATTCAGTTTGCGCAT,1.14
5,CTTACAGGGTCAGCTAGGCCAGAGTAGGGACGGC,3.88
6,CCTGCTAGGTCAATGCTCAGCTAAAGCAGCTCGC,0.598
7,CGAACTAGGTCCAGGACAGTGAATCTCCGCACGC,-0.573
8,GATTGTAGATCAAGGTTAAGAAAGACTAAGCTAA,0.0632
9,CCAGTCAGGTGAGAAGGTAACTCAGCCTCGATTA,-0.296
10,GGAACGAGGGCAAAGTTGACAGCATCTGTCGACG,1.6
11,GGAACGAGGGAAAGTTGATAGCAGAGTTTGATGG,-0.524
12,TCTAGCAGGCCAGAGGGTCAATCAAGAGGTACGG,1.6
13,GCATATAGGTAATAAAAGGTGAAAGTCCGATTGT,0.675
14,TCTATTAGTTGAAGGGCAACTGACGAGTCCGTTT,0.937
15,CCTTACGGGTCACTCCAGGTTATTGCATCGGAGT,4.46
16,GCTTACGGGTCAAGGGTTATAGCATGAATAGAAT,4.33
17,TCTCGGGGGACACGAAGGTCAGAGCTTTCCAGAG,3.72
18,CCTCGGAGGACAACAGGAGTTCAGAGCTGCCAGA,1.14
19,TCTGCTAAGTCAACGATGGTCAGCTAATCTGCTA,-0.644
20,TAGCCTAAGTCAGATCGGGCCAGTATACGCTATA,-0.662

row,Sequence,PBM binding z-score
1,CGAACTAGGTCATTGACATGACAGTGAATAGTAA,2.16
2,TCAGACGGGTGAAGGTAACTCAGGTACGCAGTCG,0.218
3,TCTATTAGTTGATTAGGGCCACCGAAACAGCGGA,0.782
4,GCATATAGGTAATACAAAGTGAAAGTCCGATTGT,-0.024
5,ATCACTAGGTAAAGTTCAGTGAAAGATCGATAGA,1.21
6,AGCATGAGGTTATTAAGATCAGGGAATTGCGGTC,2.36
7,CCTGCTAGGTCATGGTCAGCCAATCTACAGTATG,1.71
8,CATACAGGGTCAGCCAGGCCAGAGTAGGGACGGC,4.58
9,CCTATTAGTAGACCATAAGGGCAACCGAAGCTCG,0.553
10,ACTAGTTGGTCAGGTGAGGTCACACACAATTCGG,4.8
11,AGAACGAGGGCACGCTGAGTTGATAGCGGAGTAG,2.13
12,ATCGAAAGGTCGACGAGGTGAATATACACCGTTT,6.16
13,TCTGCGAGGTCAGTTGGTCAGCTAACGAGCTGCC,3.43
14,TAGCCTAGATCATGGGCCAGTATACCACGCGAAC,-0.59
15,ACAGACAGGTGATGAAGGTAAGTCAGGCTATCAT,-0.133
16,ACTGACGGGTCAACGAGGTTATAGCACGCGTATA,7.41
17,CGAACGAGGGCATGAGTTGATTGCAAATGCCGAT,1.66
18,CCTACTGGGCCTAAAAGGTCATTGATGCCGATAA,4.38
19,CCTCGGAGGACAGAAGGTTAGAGCTGTCCGCTTT,-0.275
20,ACAACGAGGGCAATGAGTTGATAGCACGGGTGGC,5.13
